From PubChem BioAssay
BJeLR lethal – MLPCN primary cell-based screen for lethality selective to Ras in HRASV12 cells | inhibition, % (test concentration not listed) | BJeLR (HRASV12) viability, CellTiter-Glo ATP luminescence, 48 h | hit rate 0.17% among 300,000; in the data active = inhibition above about 50%
PrPC TRFRET – inhibitors of human cell surface prion protein PrPC, primary screen, cell-based, TR-FRET; hit rate 0.43% among 370,000; inhibition, % at 13.8 µM; AID 720596, 2013; Major prion protein (Homo sapiens), P04156; TR-FRET read-out; in the data active = inhibition above about 24%; note: 0% = median of the test wells and 100% = reference compound wells
Mtb FBA inh – Mtb FBA enzyme inhibitors, primary screen, biochemical, fluorescence, strain H37Rv; Fructose-bisphosphate aldolase (Mycobacterium tuberculosis (strain ATCC 25618 / H37Rv)), …; purified M. tuberculosis FBA, fluorescence read-out; inhibition, % at 1 µM; hit rate 2.3% among 360,000; AID 588726, 2011;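 note: 0% = vehicle and 100% = reference inhibitor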
RecA splice inh – Mtb RecA intein splicing inhibitors, primary screen, biochemical, fluorescence, HTS | inhibition, % (test concentration not listed) | cell-free RecA intein splicing | hit rate 0.75% among 290,000 | AID 2221, 2009; in the data active = inhibition above about 30%;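 note: 0% = vehicle wells and 100% = reference inhibitor control wells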
Target sequence (P9WHJ3 whole entry, looked up, canonical isoform): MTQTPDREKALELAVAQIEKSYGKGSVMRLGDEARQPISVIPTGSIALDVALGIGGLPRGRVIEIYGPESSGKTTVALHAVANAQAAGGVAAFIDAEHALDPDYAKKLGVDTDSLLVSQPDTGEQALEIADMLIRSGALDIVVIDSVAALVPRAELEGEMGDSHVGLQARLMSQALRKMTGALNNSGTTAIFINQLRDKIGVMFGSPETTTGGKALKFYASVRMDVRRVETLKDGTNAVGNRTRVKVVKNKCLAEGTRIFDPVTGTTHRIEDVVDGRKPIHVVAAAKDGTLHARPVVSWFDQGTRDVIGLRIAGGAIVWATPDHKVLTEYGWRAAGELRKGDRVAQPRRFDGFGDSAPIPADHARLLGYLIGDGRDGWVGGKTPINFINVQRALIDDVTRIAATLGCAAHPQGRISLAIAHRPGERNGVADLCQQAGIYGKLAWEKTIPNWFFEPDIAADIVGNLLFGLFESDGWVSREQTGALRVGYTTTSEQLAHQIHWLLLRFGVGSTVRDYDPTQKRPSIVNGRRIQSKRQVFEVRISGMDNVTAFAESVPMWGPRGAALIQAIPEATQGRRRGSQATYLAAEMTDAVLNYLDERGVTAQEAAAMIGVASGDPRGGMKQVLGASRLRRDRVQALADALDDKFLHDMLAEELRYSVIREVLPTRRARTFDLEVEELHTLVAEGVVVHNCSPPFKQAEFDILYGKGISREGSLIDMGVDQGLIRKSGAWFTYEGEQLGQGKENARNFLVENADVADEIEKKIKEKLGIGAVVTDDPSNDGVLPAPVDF
GDH-TPI counter-1 – GDH-TPI coupling enzyme inhibitors, primary screen, artefact control for M. tuberculosis FBA inhibitor project, biochemical, absorbance, full deck; hit rate 1.2% among 360,000; AID 588335, 2011; GDH-TPI coupled enzyme counterscreen, NADH absorbance; inhibition, % at 4.8 µM; in the data active = inhibition above about 30%;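 note: 0% = DMSO wells and 100% = wells lacking the enzyme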
Mtb FBA inh conf – M. tuberculosis aldolase blockers, biochemical, fluorescence, strain H37Rv, confirmation. shares compounds with Mtb FBA inh. purified M. tuberculosis FBA, fluorescence read-out. inhibition, % at 1 µM. hit rate 78% among 5,600. AID 651616, 2012;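 note: 0% = vehicle wells and 100% = reference inhibitor wells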
GDH-TPI counter-2 – GDH-TPI coupling enzyme inhibitors, artefact control for M. tuberculosis FBA inhibitor project, biochemical, fluorescence, high throughput | shares compounds with Mtb FBA inh | GDH-TPI coupled enzyme counterscreen | inhibition, % at 1 µM | hit rate 81% among 5,600; in the data active = inhibition above about 10%
GDH-TPI DR – GDH-TPI coupling enzyme inhibitors, dose response, artefact control for M. tuberculosis FBA inhibitor project, biochemical, fluorescence, IC50 | IC50, µM | shares compounds with Mtb FBA inh | GDH-TPI coupled enzyme assay, artifact counterscreen | hit rate 79% among 170; call rule not given here
Numbers without * were called inactive; / = no result shown; + = active, no number. Hits are enriched below; roughly 4.2% of the tested compounds scored in any of these assays. Cut-off read from the data, not from the text of the source, unless noted: active = inhibition above about 27%; inactive = the rest.

SMILES | BJeLR lethal | PrPC TRFRET | Mtb FBA inh | RecA splice inh | GDH-TPI counter-1 | Mtb FBA inh conf | GDH-TPI counter-2 | others
OC(c1ccccc1)(c1ccccc1)C1CCN(CCCOc2ccc(Br)cc2)CC1 | / | 2 | / | / | / | / | /
CN1CCc2cc(O)cc3c2[C@H]1Cc1ccc(O)c(O)c1-3 | -7 | -10 | 7 | 2 | 11 | / | /
CCCC(=O)Nc1ccc2oc(-c3ccncc3)nc2c1 | -2 | -5 | 17 | -1 | 19 | / | /
CCc1nc2sc(C#N)c(N)c2c2c1CCCC2 | -6 | -3 | 49* | 0 | 10 | + | 171*
COc1ccc(-c2coc3cc(O)c(OC)cc3c2=O)cc1 | / | -6 | 44* | / | 34* | 84* | 54*
O=C(O)C1Cn2c(nc3c(c2=O)C2(CCCC2)Cc2ccccc2-3)S1 (stereo unspecified) | 6 | 9 | 35* | 0 | 8 | -9 | -5
CCCN1CCN(CCCNC(=O)c2cc3c(=O)[nH]c4ccc(C)cc4c3s2)CC1 | 5 | -5 | 53* | -3 | 6 | 91* | 93*
CCCCc1cc(=O)oc2c(C)c(OCc3nn[nH]n3)ccc12 | -2 | -1 | 28* | -1 | 12 | 59* | 43*
CCOc1ccccc1/C=C/c1nc2ccccc2[nH]c1=O | 6 | -12 | 43* | -58 | 28 | 0 | 0
C=CCN(CC#CCN(C)C(=O)c1cccn1C(=O)OC(C)(C)C)Cc1ccc(OC)cc1OC | / | 3 | / | / | / | / | /
Cc1ccccc1CNC(=O)c1ccccc1N | -5 | 1 | 78* | 1 | 5 | + | 191*
Cc1cc2c(nc1C)CCCN2S(=O)(=O)c1ccccc1 | / | -4 | / | / | / | / | /
Cc1c(O)ccc2c(-c3ccccc3)cc(=O)oc12 | 2 | -11 | 11 | -4 | 11 | / | /
COCCNC(=O)c1ccc(-c2ccc(OC)cc2C)c2ccoc12 | / | 0 | 95* | / | -8 | 55* | 44*
COC(=O)[C@]12C[C@H](CC(=O)N3CCSCC3)C(=O)N(Cc3ccc(Cl)cc3Cl)C1=C[C@H](C(C)C)O[C@@H]2C1CC1 | / | -3 | / | / | / | / | /
O=S(=O)([N-]c1nc2ccccc2nc1-n1cc[n+](Cc2ccccc2)c1)c1ccc(Br)cc1 | 23 | 10 | 27* | -11 | 11 | + | 179*
CCc1cc(=O)oc2cc(C)cc(OCC(=O)NCc3ccncc3)c12 | 16 | 4 | 49* | 1 | 7 | 161* | 137*
N#C/C(=N\Nc1ccc(S(=O)(=O)N2CCCCCC2)cc1)C(N)=S | 6 | 1 | -25 | 9 | 2 | / | /
O=C(CN1C(=O)c2cccc3cccc1c23)NCC1CCCO1 (stereo unspecified) | 6 | -9 | 5 | -10 | 8 | / | /
O=S(=O)(c1cccc(-c2cn3cccnc3n2)c1)N1CCCCCC1 | -14 | -1 | 62* | 3 | 5 | 58* | 49*
CCCC(NC(=O)Cc1c(C)c2c(cc(C)c3c(C)coc32)oc1=O)C(=O)O (stereo unspecified) | 2 | 3 | 55* | 0 | 1 | -24 | -17
Cc1nn(-c2ccccc2)c(Cl)c1C1C(C#N)=C(N)Oc2c1c(C)nn2-c1ccccc1 (stereo unspecified) | 11 | -3 | -1 | 12 | 5 | / | /
Cc1ccc2[nH]c(C(=O)NCCN3CCCC3)cc2c1 | 3 | -6 | 41* | -2 | 10 | 76* | 63*
CN1CCc2c(C#N)c(Cl)nc(Cl)c2C1 | 0 | -7 | 68* | -6 | 13 | 4 | -2
O=C(CCCCCN1C(=O)c2cccc3cccc(c23)C1=O)NCCCO | 0 | -30 | 33* | -3 | 18 | 97* | 73*
SMILES | BJeLR lethal | PrPC TRFRET | Mtb FBA inh | RecA splice inh | GDH-TPI counter-1 | Mtb FBA inh conf | GDH-TPI counter-2 | others
Cc1cc(OC(C)C(=O)NCCN2CCOCC2)c2c(C)cc(=O)oc2c1 (stereo unspecified) | -2 | -7 | 33* | 0 | -3 | 76* | 64*
COc1ccccc1CNC(=O)c1ccccc1NS(C)(=O)=O | -12 | 17 | 29* | -1 | -7 | 102* | 80*
FC(F)(F)Oc1cccc(Cn2ccc3ccc(-c4ccc5ccn(Cc6cccc(OC(F)(F)F)c6)c5c4)cc32)c1 | / | 6 | / | / | / | / | /
O=C(O)c1ccccc1Nc1ccnc(Cl)n1 | -1 | -6 | 28* | -1 | 10 | + | 144*
CC1(C)CC(=O)C2=C(C1)c1c(ccc3ccccc13)NC2c1ccco1 (stereo unspecified) | -8 | 4 | 87* | 3 | 1 | 104* | 89*
CN(C)CC(=O)N[C@@H]1C[C@@H]2O[C@@H](CO)CC[C@@H]2O[C@@H]1CCc1ccc(-c2ccc(F)cc2)cc1 | / | -5 | / | / | / | / | /
CCN(CC)CC(=O)Nc1ccc(-c2nc3cc(NC(=O)CN(CC)CC)ccc3o2)cc1 | 14 | -7 | 88* | 0 | 16 | + | 150*
COc1ccc2c(c1)-c1c(ssc1=S)C(C)(C)N2C(=O)CSC1=NCCS1 | -6 | -31 | -5 | 24 | 5 | / | /
Nc1nc(-c2ccccc2)[nH]c(=O)c1N | 16 | -7 | 29* | -15 | 16 | 72* | 53*
COc1cc(OC)c(OC)cc1/C=C/c1cc(C(=O)O)c2ccccc2n1 | -5 | -13 | 0 | 0 | 13 | / | /
O=C(C1CCN(c2ncnc3c2sc2cccc(F)c23)CC1)N1CCN(Cc2ccc(F)cc2)CC1 | / | 2 | / | / | / | / | /
CC(C)C(=O)NCCn1ccc2ccccc21 | 0 | 0 | 30* | -1 | 7 | 102* | 88*
Cc1ccccc1C(=O)N[C@@H](Cc1cccnc1)C(=O)N1CCC[C@H]1C(=O)NCCc1ccccc1Cl | / | -5 | / | / | / | / | /
Cc1nc2ccccc2c(=O)n1/N=C/c1cc(Br)ccc1O | 2 | 7 | 1 | 1 | 7 | / | /
